Reference: the supplement of paper PMC9801561
± gives the standard deviation of the averaged measurements.

What follows are compounds tested on Escherichia coli Nissle 1917 (assay: area under OmniLog respiration curve over 48 h (OmniLog units x h); higher = more growth / nutrient utilisation; extreme values may be limits of the assay). Details: nutrient role: C-Source, amino acid; incubation: 48 h, 37 °C.

Row | SMILES | area under OmniLog respiration curve
1 | N[C@@H](Cc1c[nH]cn1)C(=O)O [L-Histidine] | 4.72
2 | NCCC[C@H](N)C(=O)O [L-Ornithine] | 34.5 ± 27
3 | CC(C)C[C@H](N)C(=O)O [L-Leucine] | 15.5 ± 9.5
4 | N=C(N)NCCC[C@H](N)C(=O)O [L-Arginine] | 4.72
5 | NC(=O)CC[C@H](N)C(=O)O [L-Glutamine] | 8360 ± 610
6 | NCCCC[C@H](N)C(=O)O [L-Lysine] | 10.5 ± 10
7 | N[C@@H](CO)C(=O)O [L-Serine] | 8500 ± 700
8 | N[C@H](CO)C(=O)O [D-Serine] | 9490 ± 1100
9 | C[C@H](N)C(=O)O [L-Alanine] | 8160 ± 580
10 | NC(=O)C[C@H](N)C(=O)O [L-Asparagine] | 8660 ± 760
11 | N[C@H](CC(=O)O)C(=O)O [D-Aspartic acid] | 48 ± 53
12 | N[C@@H](CCC(=O)O)C(=O)O [L-Glutamic acid] | 7390 ± 830
13 | CC(C)[C@H](N)C(=O)O [L-Valine] | 5.38 ± 1.1
14 | NCC(=O)O [Glycine] | 4.72
15 | N[C@@H](CC(=O)O)C(=O)O [L-Aspartic acid] | 8900 ± 710
16 | CC[C@H](C)[C@H](N)C(=O)O [L-Isoleucine] | 11.5 ± 6.6
17 | O=C1CC[C@@H](C(=O)O)N1 [L-Pyroglutamic acid] | 6.07 ± 1.2
18 | N[C@@H](Cc1ccccc1)C(=O)O [L-Phenylalanine] | 8.61 ± 5.9
19 | O=C(O)[C@@H]1CCCN1 [L-Proline] | 8520 ± 530
20 | C[C@H](N)C(=O)NCC(=O)O | 7280 ± 620
21 | N[C@@H](CCO)C(=O)O [L-Homoserine] | 4.72
22 | CC(=O)N[C@@H](CCC(=O)O)C(=O)O [N-Acetyl-L-Glutamic acid] | 4.72
23 | CSCC[C@H](N)C(=O)O [L-Methionine] | 33.3 ± 28

Same assay, conditions: nutrient role: C-Source, carbohydrate; incubation: 48 h, 37 °C

Row | SMILES | area under OmniLog respiration curve
24 | O=c1[nH]cnc2c1ncn2[C@@H]1O[C@H](CO)[C@@H](O)[C@H]1O [Inosine] | 9540 ± 290
25 | O=C[C@H](O)[C@@H](O)[C@H](O)[C@H](O)COP(=O)(O)O [D-Glucose-6-Phosphate] | 10100 ± 940
26 | N[C@H]1C(O)O[C@H](CO)[C@@H](O)[C@@H]1O (stereo partly drawn) [D-Glucosamine] | 8060 ± 400
27 | Cc1cn([C@H]2C[C@H](O)[C@@H](CO)O2)c(=O)[nH]c1=O [Thymidine] | 9560 ± 710
28 | O=P(O)(O)OC[C@H](O)CO (racemic) [DL-a-Glycerol Phosphate] | 7910 ± 780
29 | O=c1ccn([C@@H]2O[C@H](CO)[C@@H](O)[C@H]2O)c(=O)[nH]1 [Uridine] | 9200 ± 570
30 | CC(=O)N[C@@H]1C(O)O[C@H](CO)[C@@H](O)[C@@H]1O (stereo partly drawn) [N-Acetyl-D-Mannosamine] | 7300 ± 450
31 | Nc1ncnc2c1ncn2[C@@H]1O[C@H](CO)[C@@H](O)[C@H]1O [Adenosine] | 9110 ± 480
32 | CC(=O)N[C@H]1C(O)O[C@H](CO)[C@H](O)[C@@H]1O (stereo partly drawn) [N-Acetyl-D-Galactosamine] | 8120 ± 580
33 | O=P(O)(O)O[C@H]1O[C@H](CO)[C@@H](O)[C@H](O)[C@H]1O [D-Glucose-1-Phosphate] | 8850 ± 750
34 | CC(=O)N[C@@H]1[C@@H](O)[C@H](O)[C@@H](CO)O[C@@H]1O [N-Acetyl-D-Glucosamine] | 7820 ± 520
